From PubChem BioAssay (NCATS) come the findings set out here.

For test [1], the target named is Lysosomal acid glucosylceramidase (Homo sapiens) (UniProt P04062). The test can be described thus: Glucocerebrosidase-p2 (AID 348; in the data active = potency below about 10 µM; note: potency is the fitted concentration of half-maximal effect). As to conditions: purified GBA, blue fluorogenic substrate, 40 min. Summed up: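 Compounds titrated from 0.6 nM upwards against 0.2 nM enzyme in pH 5.9 citric acid/KH2PO4, taurocholate, tween-20; blue fluorogenic substrate 80 uM, 40 min room temperature, stopped and read Ex 365/Em 440 for AC50.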

Test [2] is described as follows: AP1 Signaling Pathway (AID 357).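 Note: ME-180 reporter cells stimulated with EGF at its EC50 level; % is set by controls: 0 for no effect and ±100 for the full control effect.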 Particulars: ME-180 AP-1-bla reporter, EGF-induced, beta-lactamase ratio, 5 h; at 7.69 µM (top of the series) unless noted. The procedure, abridged: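 Beta-lactamase reporter under AP-1 response element, ME-180 background. Stimulus: EC50 EGF. Compound exposure 5 h, 37 °C. Detection: CCF4, 2.5 h RT, 460/530 nm. Values: AC50 from titration.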

Test [3] can be described thus: NFAT Signaling Pathway (AID 444).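 Note: carbachol stimulus at about its EC50 of 1 µM final; % is set by controls: 0 for no effect and ±100 for the full control effect.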 As to conditions: Jurkat NFAT-bla M1, carbachol, beta-lactamase ratio, 5 h; at 7.69 µM (top of the series) unless noted. Summed up:
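Read-out: CCF4 FRET ratio (460 nm/530 nm) after 1 h RT dye loading, used for %activity and AC50 from titration series. Cells: Jurkat NFAT-β-lactamase/M1 line, treated with compound plus 1 uM carbachol for 5 h, 37 °C.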

Test [4] in a line: Stat Signaling Pathway (AID 446).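 Note: ME-180 cervical cancer cells given 40 pM IL-6 alongside compound; SIE-controlled beta-lactamase reporter measured as 460/530 nm FRET emission ratio; % is set by controls: 0 for no effect and ±100 for the full control effect.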 As to conditions: ME-180 SIE beta-lactamase reporter, IL-6 stimulated, 5 h; at 7.69 µM (top of the series) unless noted. The procedure, abridged:
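ME-180 cells carrying a SIE-driven beta-lactamase reporter are stimulated with 40 pM IL-6 for 5 h at 37C in the presence of compound. The 460/530 nm FRET substrate ratio is read after 2.5 h at RT. Data are normalised to 300 pM IL-6 and to 125 nM JAK inhibitor controls.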

In test [5] the target is Glucocorticoid receptor (Homo sapiens) (UniProt P04150). Nature of the test: GR-EFC Redistribution (AID 451; calls by dose curve; note: potency is the fitted concentration of half-maximal effect). As to conditions: CHO-K1 GR-EFC translocation, beta-gal luminescence, 2 h. Summed up:
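Translocation of GR-ED fusion to nuclear EA restores b-gal, read by luminescence after 1 h room-temperature detection. Engineered CHO-K1 biosensor cells, 1,000/well, exposed 2 h at 37 C to titrations up to 46 uM final.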

The target of test [6] is Mitogen-activated protein kinase 10 (Mus musculus) (UniProt Q61831). Nature of the test: JNK3 AlphaScreen Assay (AID 530).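 Note: kinase came from lysate of stimulated human HepG2 cells; signal reports phosphorylation of biotinylated GST-cJun 1-79 at Ser73 with 10 µM ATP; % is set by controls: 0 for no effect and ±100 for the full control effect.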 As to conditions: JNK3 lysate, c-Jun phosphorylation; series mostly up to 57.1 µM. Summed up: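 Compound titrations were preincubated 15 minutes at room temperature with substrate, antibody and pre-activated JNK3-containing HepG2 lysate. Reactions were started with 10 uM ATP and stopped with EDTA-containing bead buffer for AlphaScreen detection.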
A general note: Alpha assays give light when donor and acceptor beads are brought close together.

Test [7] concerns the target 3',5'-cyclic-AMP phosphodiesterase 4B (Homo sapiens) (UniProt Q07343). Nature of the test: qHTS Assay for Inhibitors of PDE-IV (AID 607; active = well fitted activation curve with a large enough effect in the main read-out, with a control signal flat, not every such curve was filed as active; note: % of control where 0% means no effect). Particulars: HEK293 ACTOne CNG channel cells, membrane potential fluorescence; series mostly up to 22.9 µM. The procedure, abridged:
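HEK293 ACTOne cells with CNG channel (1000/well), endogenous PDE4; membrane potential dye, compounds up to 22.9 uM final. Fluorescence Ex 535/Em 590; RO 20-1724 (100 uM final) as reference.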
Background: qHTS replaces the single test concentration by a dilution series.

Test [8] has as its target Cytochrome P450 3A4 (Homo sapiens) (UniProt P08684). Nature of the test: qHTS Assay for Activators of Cytochrome P450 3A4 (AID 885; active = well fitted curve in the direction sought with a large enough effect; an effect the other way counts as inactive or inconclusive; note: nearly all actives have a fitted effect of over 65% in size; note: potency is the fitted concentration of half-maximal effect). Particulars: recombinant CYP3A4, Luciferin-PPXE luminescence, 60 min; series mostly up to 57.1 µM. The procedure, abridged: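 Human CYP3A4 (20 nM) with Luciferin-PPXE at 25 uM (its KM) in 200 mM KPO4; 10 min compound preincubation, then NADPH regeneration and 60 min reaction at RT. Luciferin read by luminescence; normalized to 57 uM ketoconazole full inhibition.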

A short description of test [9]: qHTS Assay for Lipid Storage Modulators (AID 1519; calls by dose curve). As to conditions: Drosophila S3 cells, BODIPY lipid droplet/cell ratio, laser cytometry, cells loaded with oleic acid; for activity change, negative = inhibition: at 57.5 µM (top of the series). Summed up: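 Cells seeded at 5,000 per well were treated with compounds over a concentration series and loaded with oleic acid (400 uM, as added). Lipid droplet fluorescence (488 nm excitation, 500-530 nm channel) was read by laser-scanning cytometry and normalized to 20 uM Triacsin C.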

Test [10] can be described thus: Primary qHTS for small molecule stabilizers of the endoplasmic reticulum resident proteome: Secreted ER Calcium Modulated Protein (SERCaMP) assay (AID 1508630; active = well fitted curve in the direction sought with a large enough effect; an effect the other way counts as inactive or inconclusive; note: % is set by controls: 0 for no effect and ±100 for the full control effect). As to conditions: SH-SY5Y GLuc-SERCaMP (Gaussia luciferase released on ER calcium loss) secretion, thapsigargin, luminescence; series mostly up to 38.4 µM. The procedure, abridged: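 GLuc-SERCaMP-expressing SH-SY5Y cells, pretreated 16 h with compound, are challenged with thapsigargin to empty ER calcium stores; after 4 h, coelenterazine is added directly to the medium and luminescence is imaged.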

The target in test [11] is Cytochrome P450 2D6 (Homo sapiens) (UniProt P10635). The test can be described thus: qHTS Assay for Inhibitors and Substrates of Cytochrome P450 2D6 (AID 891; active = well fitted curve in the direction sought with a large enough effect; an effect the other way counts as inactive or inconclusive; note: potency is the fitted concentration of half-maximal effect; nearly all actives have a fitted effect of over 60% in size). Particulars: recombinant CYP2D6, luciferin-ME EGE luminescence; series mostly up to 57.1 µM. Summed up:
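Human CYP2D6 (5 nM) with 30 uM Luciferin-ME EGE (at Km) in 100 mM KPO4, compound preincubated 10 min, then NADPH regeneration system for 60 min at room temperature. Luciferin read by luminescence; normalized to 1.43 uM quinidine.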

Test [12] can be described thus: qHTS Assay for Identification of Small Molecule Agonists for Hypoxia Response Element Signaling Pathway (AID 914; active = well fitted activation curve with a large enough effect in the signal ratio, with a control signal flat, not every such curve was filed as active; the % refers to the signal ratio; note: % of control where 0% means no effect). Particulars: ME-180 (cervical carcinoma) HRE-bla reporter, beta-lactamase ratio, CoCl2, 17 h; activation: stronger effect = higher value. Summed up: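 Compounds in a titration series were added to ME-180 reporter cells alongside an EC50 level of CoCl2. After 17 hours, beta-lactamase activity was read as the 460nm/530nm emission ratio of CCF4, giving AC50 values.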

Where [13] appears, read: measured here: cell count channel max response.
[14] abbreviates: measured here: lipid channel max response.

Structures are written as SMILES. Inconclusive results are not listed. The source made the active and inactive calls. Unless noted, calls come from the whole dose curve; as a rule, active = well fitted curve in either direction with a large enough effect (not every such curve was filed as active); inconclusive = small, poorly fitted or top-dose-only effect, or another doubt; inactive = flat fitted curve, though single readings scatter.

Chain of Cytochrome P450 3A4 (Homo sapiens) (P08684 whole entry, looked up): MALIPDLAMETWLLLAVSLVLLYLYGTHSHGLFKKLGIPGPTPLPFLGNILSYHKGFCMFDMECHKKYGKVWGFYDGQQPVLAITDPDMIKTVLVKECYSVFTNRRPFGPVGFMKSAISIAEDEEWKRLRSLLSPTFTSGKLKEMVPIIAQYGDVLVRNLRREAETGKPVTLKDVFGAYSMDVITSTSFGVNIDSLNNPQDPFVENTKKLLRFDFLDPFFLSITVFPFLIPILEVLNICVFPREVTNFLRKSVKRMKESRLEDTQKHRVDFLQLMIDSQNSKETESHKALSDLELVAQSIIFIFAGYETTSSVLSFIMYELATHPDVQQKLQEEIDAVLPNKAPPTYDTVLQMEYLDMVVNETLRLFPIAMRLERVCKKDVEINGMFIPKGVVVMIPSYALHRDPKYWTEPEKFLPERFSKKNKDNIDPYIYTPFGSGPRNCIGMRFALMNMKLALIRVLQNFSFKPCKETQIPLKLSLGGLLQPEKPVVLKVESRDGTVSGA
Chain of Glucocorticoid receptor (Homo sapiens) (P04150 whole entry, looked up, the tested form may be a part): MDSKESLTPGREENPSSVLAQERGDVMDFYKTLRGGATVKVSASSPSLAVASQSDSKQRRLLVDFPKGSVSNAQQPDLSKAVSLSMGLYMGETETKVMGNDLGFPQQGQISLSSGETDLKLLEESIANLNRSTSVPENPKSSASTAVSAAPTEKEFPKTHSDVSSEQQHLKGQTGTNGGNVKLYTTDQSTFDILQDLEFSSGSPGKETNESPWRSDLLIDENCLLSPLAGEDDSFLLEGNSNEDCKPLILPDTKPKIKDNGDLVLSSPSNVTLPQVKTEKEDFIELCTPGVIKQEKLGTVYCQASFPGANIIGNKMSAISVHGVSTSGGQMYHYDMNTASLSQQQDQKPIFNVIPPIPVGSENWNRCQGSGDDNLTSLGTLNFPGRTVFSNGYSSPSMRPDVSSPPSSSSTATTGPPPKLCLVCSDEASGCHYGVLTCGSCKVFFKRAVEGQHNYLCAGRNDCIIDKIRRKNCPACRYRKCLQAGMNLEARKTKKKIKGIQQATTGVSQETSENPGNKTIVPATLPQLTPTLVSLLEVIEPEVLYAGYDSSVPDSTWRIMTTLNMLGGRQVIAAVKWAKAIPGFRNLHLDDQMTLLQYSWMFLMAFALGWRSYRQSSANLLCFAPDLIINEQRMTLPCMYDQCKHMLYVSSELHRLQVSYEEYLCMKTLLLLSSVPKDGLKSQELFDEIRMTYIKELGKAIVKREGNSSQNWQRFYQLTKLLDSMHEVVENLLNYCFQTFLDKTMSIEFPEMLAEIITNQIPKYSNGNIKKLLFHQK
Chain of Lysosomal acid glucosylceramidase (Homo sapiens) (P04062 whole entry, looked up): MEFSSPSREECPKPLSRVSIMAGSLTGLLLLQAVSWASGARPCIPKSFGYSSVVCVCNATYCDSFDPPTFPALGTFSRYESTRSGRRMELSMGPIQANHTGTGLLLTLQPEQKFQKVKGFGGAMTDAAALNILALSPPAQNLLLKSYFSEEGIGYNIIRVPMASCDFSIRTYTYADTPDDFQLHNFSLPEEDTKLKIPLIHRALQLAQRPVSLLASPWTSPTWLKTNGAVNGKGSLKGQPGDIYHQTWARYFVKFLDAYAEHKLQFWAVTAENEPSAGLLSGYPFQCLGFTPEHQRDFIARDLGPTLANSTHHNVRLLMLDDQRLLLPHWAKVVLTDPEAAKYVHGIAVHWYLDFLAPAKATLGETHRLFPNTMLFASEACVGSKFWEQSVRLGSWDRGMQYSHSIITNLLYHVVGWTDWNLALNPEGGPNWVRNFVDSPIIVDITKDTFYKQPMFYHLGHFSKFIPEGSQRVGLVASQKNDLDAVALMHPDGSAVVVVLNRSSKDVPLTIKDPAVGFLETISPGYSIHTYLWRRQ
Chain of 3',5'-cyclic-AMP phosphodiesterase 4B (Homo sapiens) (Q07343 whole entry, looked up): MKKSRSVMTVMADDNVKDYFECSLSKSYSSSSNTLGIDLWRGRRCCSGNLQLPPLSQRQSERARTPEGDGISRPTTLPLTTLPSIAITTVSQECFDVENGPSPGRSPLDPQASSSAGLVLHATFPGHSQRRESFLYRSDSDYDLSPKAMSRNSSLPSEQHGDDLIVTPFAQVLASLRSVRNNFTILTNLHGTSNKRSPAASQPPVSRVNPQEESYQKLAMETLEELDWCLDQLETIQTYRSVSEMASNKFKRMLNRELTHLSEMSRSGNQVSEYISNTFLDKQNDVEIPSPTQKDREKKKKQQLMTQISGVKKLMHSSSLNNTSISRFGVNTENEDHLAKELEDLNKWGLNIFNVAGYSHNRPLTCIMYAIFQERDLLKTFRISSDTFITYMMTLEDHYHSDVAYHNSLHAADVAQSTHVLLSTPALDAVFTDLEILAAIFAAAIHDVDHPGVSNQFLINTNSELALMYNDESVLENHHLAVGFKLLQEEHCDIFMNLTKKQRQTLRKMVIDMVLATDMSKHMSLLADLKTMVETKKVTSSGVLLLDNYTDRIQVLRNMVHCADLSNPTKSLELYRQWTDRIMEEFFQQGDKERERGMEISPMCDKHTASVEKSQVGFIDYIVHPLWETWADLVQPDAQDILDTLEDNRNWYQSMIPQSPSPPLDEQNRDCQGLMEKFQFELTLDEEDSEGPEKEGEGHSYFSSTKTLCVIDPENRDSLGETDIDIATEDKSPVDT
Chain of Cytochrome P450 2D6 (Homo sapiens) (P10635 whole entry, looked up): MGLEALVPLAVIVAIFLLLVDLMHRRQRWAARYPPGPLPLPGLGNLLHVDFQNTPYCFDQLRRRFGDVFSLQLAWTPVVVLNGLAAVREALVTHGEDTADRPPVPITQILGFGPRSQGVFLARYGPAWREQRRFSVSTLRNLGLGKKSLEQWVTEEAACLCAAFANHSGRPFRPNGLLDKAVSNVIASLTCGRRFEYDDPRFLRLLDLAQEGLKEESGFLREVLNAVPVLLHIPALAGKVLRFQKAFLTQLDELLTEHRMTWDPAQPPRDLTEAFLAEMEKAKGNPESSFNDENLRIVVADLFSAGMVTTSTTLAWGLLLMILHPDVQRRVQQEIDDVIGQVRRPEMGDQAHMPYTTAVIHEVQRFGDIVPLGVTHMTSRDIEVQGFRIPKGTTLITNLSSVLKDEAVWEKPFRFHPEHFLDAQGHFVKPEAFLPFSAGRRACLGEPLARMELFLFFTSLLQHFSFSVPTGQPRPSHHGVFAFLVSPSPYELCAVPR

As for `COCC(=O)N1CCC2(CCCN(c3ccccc3)C2)CC1`, the Potency in test [1] was > 11.4 µM (inactive); in [5], > 46 µM (inactive). Further, the activity change, negative = inhibition in test [2] is 4.54% (inactive); in [3], -7.94% (inactive); in [9], 0.354% (inactive). Besides, the activity, negative = inhibition in [4] is -0.962% (inactive). For the same compound, the Potency result in [6], in test [7] and in [8] was “inactive” each time. Besides, the figures for the max response in test [9] (setting [13]) and in test [9] (setting [14]) were 4.96% and 6.05%, respectively. Besides, the result in test [10] was inactive.
`O=C(Nc1ccccc1)N1CC[C@@]2(CCCN(C(=O)c3cccc(F)c3)C2)C1`: the figures for the Potency in [1] and in test [5] were > 11.4 µM (inactive) and > 46 µM (inactive), respectively. Besides, the activity change, negative = inhibition in [2] is -10.5% (inactive); in test [3] it was -6.63% (inactive); in [9], 5.88% (inactive). For the same compound, the activity, negative = inhibition in test [4] is 4.89% (inactive). Also, the Potency entry in test [6], in test [7] and in test [8] was “inactive” throughout. For the same compound, the max response in test [9] (setting [13]) came out at 19.2%; in test [9] (setting [14]), 27.2%. For the same compound, the result in test [10] was inactive.
Turning to `Cc1noc(C)c1C(=O)N1CCC[C@@]2(CCN(C(=O)Nc3ccccc3)C2)C1`, the values for the Potency in test [1] and in test [5] were > 11.4 µM (inactive) and > 46 µM (inactive), respectively. Besides, the figures for the activity change, negative = inhibition in [2], in [3] and in test [9] were -22.6% (inactive), 19.8% (inactive) and 3.24% (inactive), respectively. Also, in test [4], the activity, negative = inhibition was -2.21% (inactive). Further, the Potency entry in [6], in [7] and in test [8] was “inactive” each time. Moreover, the max response is 3.75% in [9] (setting [13]) and 7.38% in test [9] (setting [14]). For the same compound, the outcome in test [10] was inactive.
For the compound `O=S(=O)(c1ccccc1)N1CCC2(CC1)CN(c1ccccc1)C2`, the results for the Potency in test [1] and in [5] were > 11.4 µM (inactive) and > 46 µM (inactive), respectively. In addition, the results for the activity change, negative = inhibition in test [2], in test [3] and in test [9] were 3.38% (inactive), 8.23% (inactive) and 4.76% (inactive), respectively. Besides, in test [4], the activity, negative = inhibition is -6.85% (inactive). Also, the Potency result in test [6] and in test [7] was “inactive” in each case. The values for the max response in test [9] (setting [13]) and in test [9] (setting [14]) were 12.5% and 18.4%, respectively. Moreover, the outcome in [10] was inactive.
`Cn1cccc1C(=O)N1CCC2(CC1)CN(C(c1ccccc1)c1ccccc1)C2`: the Potency was > 11.4 µM (inactive) in test [1], > 46 µM (inactive) in test [5], 15.8 µM (active) in [8] and 3.16 µM (active) in test [11]. Besides, the results for the activity change, negative = inhibition in [2], in test [3] and in test [9] were 14.4% (inactive), -18.7% (inactive) and -5.27% (inactive), respectively. Moreover, in test [4], the activity, negative = inhibition was -4.09% (inactive). Moreover, the Potency result in test [6] and in test [7] was “inactive” each time. The max response in test [9] (setting [13]) is -6.77%; in test [9] (setting [14]) it was -9.88%. Also, the result in [10] was inactive.
Take `O=C(Nc1ccccc1)N1CC2(CCN(S(=O)(=O)c3ccccc3)CC2)C1`: the Potency was > 11.4 µM (inactive) in [1] and > 46 µM (inactive) in [5]. The activity change, negative = inhibition was -1.41% (inactive) in test [2], 16.1% (inactive) in test [3] and -5.83% (inactive) in [9]. Besides, the activity, negative = inhibition in test [4] is -2.14% (inactive). The Potency result in test [6] and in test [7] was “inactive” in each case. In addition, the activation in test [12] was -12.4% (inactive). Further, the max response was 0.332% in [9] (setting [13]) and -5.36% in [9] (setting [14]). Moreover, in test [10], the result was inactive.
Consider `COc1ccc(NC(=O)N2CC[C@@]3(CCCN(S(C)(=O)=O)C3)C2)cc1`, for which the Potency is > 11.4 µM (inactive) in test [1] and > 46 µM (inactive) in test [5]. The activity change, negative = inhibition in [2] was -12.7% (inactive); in [3], 4.27% (inactive); in test [9] it was 4.71% (inactive). Further, the activity, negative = inhibition in test [4] is -1.03% (inactive). In addition, the Potency result in test [6], in [7] and in test [8] was “inactive” each time. Moreover, the values for the max response in test [9] (setting [13]) and in test [9] (setting [14]) were 8.24% and 15.1%, respectively. Also, in [10], the outcome was inactive.
